According to PubChem BioAssay (Tox21):
Records with an inconclusive call do not appear. Active and inactive are the calls of the source. Unless noted, calls follow the shape of the dose curve; as a rule, active = well fitted curve in the direction sought with a large enough effect in the repeat runs; inconclusive = weak or mixed curves; inactive = no such curve, though single readings can be large; an effect the other way counts as inactive or inconclusive.

Legend:
[1] = qHTS assay to test for compound auto fluorescence at 535 nm (green) in HEK293 cells (AID 720680)
[2] = qHTS assay to test for compound auto fluorescence at 460 nm (blue) in HEK293 cell free culture (AID 720681)
In short: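 Compounds were added to cell-free DMEM with 10% FBS and fluorescence read directly. The blue channel used 405 nm excitation and 460 nm emission, with triamterene as the reference fluorophore.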

[3] = qHTS assay to test for compound auto fluorescence at 535 nm (green) in HEK293 cell free culture (AID 720682)
In short: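 No cells present: wells hold DMEM supplemented with 10% FBS, into which compound or vehicle is pinned. Green emission is then recorded (485 nm excitation, 535 nm emission) and scaled to fluorescein.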

[4] = qHTS assay to test for compound auto fluorescence at 590 nm (red) in HEK293 cell free culture (AID 720683)
In short: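 Cell-free wells of DMEM with 10% FBS received compound, and intrinsic fluorescence was read at excitation/emission 540/590 nm. Values expressed as equivalence to Rose Bengal sodium.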

[5] = qHTS assay to test for compound auto fluorescence at 590 nm (red) in HepG2 cell free culture (AID 720684)
In short: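 Rose Bengal sodium served as the reference for red signal. Test compounds were dispensed into serum-containing MEM (10% FBS) without cells, and plates were read at 540/590 nm.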

[6] = qHTS assay to test for compound auto fluorescence at 460 nm (blue) in HepG2 cells (AID 720687)
In short: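 HepG2 cells in MEM with 10% FBS, attached overnight at 37 C, were exposed to compound or DMSO for 1 hr at 37 C, 5% CO2. Blue fluorescence was read at 405/460 nm, with triamterene as reference fluorophore.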

[7] = biological target: Glucocorticoid receptor (Homo sapiens) (UniProt P04150); assay: qHTS assay to identify small molecule agonists of the glucocorticoid receptor (GR) signaling pathway (AID 720691; active = well fitted activation curve with a large enough effect in the signal ratio in the repeat runs, not every such curve was filed as active; the % refers to the signal ratio)
In short: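 Agonist-mode qHTS in HeLa cells stably expressing a glucocorticoid-response-element beta-lactamase reporter. Fluorescence intensity read with FRET substrate (2 h, room temperature) after 18 h compound treatment at 37 C.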

[8] = biological target: Glucocorticoid receptor (Homo sapiens) (UniProt P04150); assay: qHTS assay to identify small molecule antagonists of the glucocorticoid receptor (GR) signaling pathway (AID 720692; active = well fitted inhibition curve with a large enough effect in the signal ratio in the repeat runs, not every such curve was filed as active; the % refers to the signal ratio)
In short: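 Inhibition of dexamethasone-driven (5 nM final) beta-lactamase expression was measured in GRE-reporter HeLa cells over 18 h at 37C. Fluorescence was read after 2 h with the B/G FRET substrate at room temperature.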

[9] = qHTS assay to identify small molecule antagonists of the glucocorticoid receptor (GR) signaling pathway - cell viability counter screen (AID 720693); also: nearly all actives have a fitted effect of over 55% in size
[10] = qHTS assay for identifying genotoxic compounds that show differential cytotoxicity against isogenic chicken DT40 cell lines with known DNA damage response pathways - wild type cell line (AID 743012); also: nearly all actives have a fitted effect of over 60% in size; also: potency is read from the fitted curve at half-maximal effect
In short: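 Viability by ATP luminescence (CellTiter-Glo, 30 min RT) after 40 h compound treatment at 37 C/5% CO2, using 300 parental DNA repair-proficient DT40 cells per well.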

[11] = qHTS assay for identifying genotoxic compounds that show differential cytotoxicity against isogenic chicken DT40 cell lines with known DNA damage response pathways - Rev3 mutant cell line (AID 743014); also: nearly all actives have a fitted effect of over 55% in size; also: potency is read from the fitted curve at half-maximal effect
[12] = qHTS assay for identifying genotoxic compounds that show differential cytotoxicity against isogenic chicken DT40 cell lines with known DNA damage response pathways - Rad54/Ku70 mutant cell line (AID 743015); also: nearly all actives have a fitted effect of over 60% in size; also: potency is read from the fitted curve at half-maximal effect
[13] = qHTS assay to identify small molecule antagonists of the androgen receptor (AR) signaling pathway - cell viability counter screen (AID 743033; also: nearly all actives have a fitted effect of over 45% in size)
[14] = biological target: Androgen receptor (Homo sapiens) (UniProt P10275); assay: qHTS assay to identify small molecule antagonists of the androgen receptor (AR) signaling pathway (AID 743035; active = well fitted inhibition curve with a large enough effect in the signal ratio in the repeat runs, not every such curve was filed as active; the % refers to the signal ratio)
In short: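 Antagonist mode: AR-bla HEK293 cells co-treated with test compounds and agonist R1881 for 16 h at 37C, 5% CO2. Beta-lactamase activity read as FRET fluorescence after 2 h room-temperature substrate loading.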

[15] = biological target: Androgen receptor (Homo sapiens) (UniProt P10275); assay: qHTS assay to identify small molecule agonists of the androgen receptor (AR) signaling pathway (AID 743036; active = well fitted activation curve with a large enough effect in the signal ratio in the repeat runs, with a control signal flat, not every such curve was filed as active; the % refers to the signal ratio)
In short: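 Quantitative HTS of the Tox21 10K library in HEK293 cells bearing a stably integrated UAS-controlled beta-lactamase reporter. Compound exposure lasted 16 h at 37C. Reporter activity was detected by FRET substrate fluorescence after 2 h at room temperature.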

[16] = biological target: Androgen receptor (Homo sapiens) (UniProt P10275); assay: qHTS assay to identify small molecule agonists of the androgen receptor (AR) signaling pathway using the MDA cell line (AID 743040; also: nearly all actives have a fitted effect of over 20% in size)
In short: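 Luciferase read-out, ONE-Glo, 30 min RT. Cells: MDA-kb2 AR-luc, MMTV promoter with AR and GR response elements. Compound exposure 16 h, 37C, 0% CO2, after 5 h pre-incubation. qHTS agonist mode.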

[17] = biological target: Androgen receptor (Homo sapiens) (UniProt P10275); assay: qHTS assay to identify small molecule antagonists of the androgen receptor (AR) signaling pathway using the MDA cell line (AID 743042; also: nearly all actives have a fitted effect of over 55% in size)
In short: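 MDA-kb2 breast carcinoma cells carrying MMTV-luciferase (AR/GR responsive) were co-treated with compounds and the agonist R1881 for 16 h at 37C. Inhibition read as ONE-Glo luminescence; CellTiter-Fluor fluorescence measured in parallel for cytotoxicity.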

[18] = qHTS assay to test for compound auto fluorescence at 535 nm (green) in HepG2 cell free culture (AID 720686)
[19] = qHTS assay to identify small molecule antagonists of the androgen receptor (AR) signaling pathway using the MDA cell line - cell viability counter screen (AID 743041; also: nearly all actives have a fitted effect of over 45% in size)
In short: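 Cytotoxicity counter screen: MDA-kb2 AR-luc cells, compound + R1881, 16 h, 37C, 0% CO2; CellTiter-Fluor added at 15.5 h, fluorescence read after 30 min.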
% is scaled to controls: 0 for no effect and ±100 for the full control effect.

Sequence of Glucocorticoid receptor (Homo sapiens) (P04150 whole entry, looked up): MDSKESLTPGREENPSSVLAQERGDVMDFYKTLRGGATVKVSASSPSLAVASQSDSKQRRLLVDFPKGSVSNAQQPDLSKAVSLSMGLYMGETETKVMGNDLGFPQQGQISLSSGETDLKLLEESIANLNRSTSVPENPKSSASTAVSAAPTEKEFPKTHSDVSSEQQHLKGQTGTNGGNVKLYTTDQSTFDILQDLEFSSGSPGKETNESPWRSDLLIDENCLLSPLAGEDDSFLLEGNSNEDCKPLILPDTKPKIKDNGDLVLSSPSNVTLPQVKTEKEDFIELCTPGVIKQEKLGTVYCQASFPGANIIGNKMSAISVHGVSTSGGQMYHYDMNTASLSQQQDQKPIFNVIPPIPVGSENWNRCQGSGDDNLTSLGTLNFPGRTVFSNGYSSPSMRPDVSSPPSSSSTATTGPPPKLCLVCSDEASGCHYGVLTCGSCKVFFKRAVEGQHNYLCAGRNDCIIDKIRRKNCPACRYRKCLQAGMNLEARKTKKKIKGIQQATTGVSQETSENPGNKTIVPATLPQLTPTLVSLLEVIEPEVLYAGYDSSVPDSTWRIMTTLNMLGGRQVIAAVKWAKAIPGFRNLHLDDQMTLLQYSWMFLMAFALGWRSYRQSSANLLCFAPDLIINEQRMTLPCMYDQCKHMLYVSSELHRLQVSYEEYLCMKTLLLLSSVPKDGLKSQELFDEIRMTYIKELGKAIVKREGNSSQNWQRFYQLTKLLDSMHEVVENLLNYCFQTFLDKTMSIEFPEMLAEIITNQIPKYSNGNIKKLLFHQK
Sequence of Androgen receptor (Homo sapiens) (P10275 whole entry, looked up): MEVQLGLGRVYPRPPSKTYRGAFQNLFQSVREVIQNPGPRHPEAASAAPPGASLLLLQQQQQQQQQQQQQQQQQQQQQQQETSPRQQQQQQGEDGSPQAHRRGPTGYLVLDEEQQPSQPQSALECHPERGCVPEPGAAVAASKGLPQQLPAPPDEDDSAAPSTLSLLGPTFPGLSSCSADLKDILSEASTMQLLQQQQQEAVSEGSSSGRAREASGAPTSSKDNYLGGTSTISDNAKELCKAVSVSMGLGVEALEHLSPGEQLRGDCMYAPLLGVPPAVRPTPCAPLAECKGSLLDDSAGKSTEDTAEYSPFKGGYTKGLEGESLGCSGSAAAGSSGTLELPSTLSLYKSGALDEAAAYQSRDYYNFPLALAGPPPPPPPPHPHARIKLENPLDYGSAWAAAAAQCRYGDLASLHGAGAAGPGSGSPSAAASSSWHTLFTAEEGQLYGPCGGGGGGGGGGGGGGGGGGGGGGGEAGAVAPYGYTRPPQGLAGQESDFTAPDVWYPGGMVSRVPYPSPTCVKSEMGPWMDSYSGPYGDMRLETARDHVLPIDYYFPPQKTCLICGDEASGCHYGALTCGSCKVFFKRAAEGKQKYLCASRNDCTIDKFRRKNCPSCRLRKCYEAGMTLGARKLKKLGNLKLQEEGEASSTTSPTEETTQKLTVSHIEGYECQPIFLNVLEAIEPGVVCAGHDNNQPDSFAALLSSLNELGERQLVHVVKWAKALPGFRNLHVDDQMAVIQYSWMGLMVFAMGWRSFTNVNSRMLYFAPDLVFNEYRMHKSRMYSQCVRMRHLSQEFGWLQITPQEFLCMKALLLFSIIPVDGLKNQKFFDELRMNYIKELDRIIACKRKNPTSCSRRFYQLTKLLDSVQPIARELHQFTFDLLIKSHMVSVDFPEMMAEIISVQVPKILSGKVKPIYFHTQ

O=C(O)c1ccc(O)c(O)c1
inactive: outcome [1] | Potency [2] | outcome [3] | outcome [4] | outcome [5] | outcome [6] | Potency [7] | Potency [8] | Potency [9] | Potency [10] | Potency [11] | Potency [12] | Potency [13] | Potency [14] | outcome [15] | outcome [16] | Potency [17]

CCCCCCCCNC
inactive: outcome [1] | Potency [2] | outcome [3] | outcome [4] | outcome [5] | outcome [18] | Potency [7] | Potency [8] | Potency [10] | Potency [11] | Potency [12] | Potency [13] | Potency [19]

O=C(O)c1ccncc1
inactive: outcome [1] | Potency [2] | outcome [3] | outcome [4] | outcome [5] | outcome [18] | outcome [6] | Potency [7] | Potency [8] | Potency [9] | Potency [10] | Potency [11] | Potency [12] | Potency [13] | Potency [14] | outcome [15] | outcome [16] | Potency [19] | Potency [17]

CCCCCCCCCCCCCCCCCCCl
inactive: fluorescence, % of fluorescein [1] -0.0209% [at 3.72 µM] | fluorescence, % of fluorescent control [2] -0.0234% [at 3.72 µM] | activity change [3] 0.0076% [at 3.72 µM] | fluorescence, % of fluorescent control [4] 0.0246% [at 3.72 µM] | fluorescence, % of Rose Bengal [5] -0.217% [at 3.72 µM] | fluorescence, % of fluorescein control [18] 0.0829% [at 3.72 µM] | viability change, negative = cytotoxic [9] -4.59% [at 7.04 µM] | activity change, negative = cytotoxicity [10] 14.5% [at 8.52 µM] | activity change, negative = cytotoxicity [13] -8.37% [at 7.04 µM] | viability change, negative = cytotoxic [19] -1.19% [at 8.47 µM]

COC(=O)Cc1cccc2ccccc12
inactive: outcome [1] | Potency [2] | outcome [3] | outcome [4] | outcome [5] | outcome [18] | outcome [6] | Potency [7] | Potency [8] | Potency [9] | Potency [13] | outcome [15] | outcome [16] | Potency [19] | Potency [17]
active: Potency [11] 54.5 µM

C[Si](C)(C)O[Si](C)(C)O[Si](C)(C)C
inactive: outcome [1] | Potency [2] | outcome [3] | outcome [4] | outcome [5] | outcome [18] | Potency [9] | Potency [10] | Potency [11] | Potency [12] | Potency [13] | Potency [19]

COC=O
inactive: fluorescence, % of fluorescein [1] -0.112% [at 9.17 µM] | fluorescence, % of fluorescent control [2] -0.168% [at 9.17 µM] | activity change [3] -0.0308% [at 9.17 µM] | fluorescence, % of fluorescent control [4] -0.0562% [at 9.17 µM] | fluorescence, % of Rose Bengal [5] -0.0589% [at 9.17 µM] | fluorescence, % of fluorescein control [18] -0.0327% [at 9.17 µM] | fluorescence, % of fluorescent control [6] -0.259% [at 9.17 µM] | viability change, negative = cytotoxic [9] -0.963% [at 7.04 µM] | activity change, negative = cytotoxicity [13] -27.8% [at 7.04 µM] | viability change, negative = cytotoxic [19] 12.8% [at 8.47 µM]
active: Potency [11] 4.48 µM

CC1=C(C)C(=O)C(CCCCC#CCCCC#CCO)=C(C)C1=O
active: Potency [10] 8.41 µM | Potency [11] 10.6 µM | Potency [12] 11.9 µM
inactive: outcome [1] | Potency [2] | outcome [3] | outcome [4] | outcome [5] | outcome [6] | Potency [7] | Potency [8] | Potency [9] | Potency [13] | Potency [19]
